Values joined by “and” are separate entries in the source; they are usually repeats but may differ in a detail not shown here. Equal values may be shown once. Among all 5,500 compounds or so, about 2,000 (36%) were called active. Inconclusive results (about 18%) are left out. Cut-off read from the data, not from the text of the source: active = normalized growth mostly below about 0.91 (no sharp cut-off); inconclusive = no clear call, values can overlap the other calls; inactive = mostly above about 0.92. Some of the results follow.
Experiment: chemical genetic growth profiling, strain panel (AID 1159580);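 note: tested at 20 µM; growth read once vehicle control cultures reached saturation at 30 °C; 1 = growth at the plate median or of vehicle wells; lower values mean less growth of the strain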
Details: S. cerevisiae deletion strains, growth OD

Measured: normalized growth

COc1cc2c(cc1OC)Cc1cc(OC)c(OC)cc1Cc1cc(OC)c(OC)cc1C2
inactive: locus YAL021C, strain ccr4, hits give low values 1.03 | locus YAL026C, strain drs2, hits give low values 1.04 | locus YAL030W, strain snc1, hits give low values 1.03 | locus YBL061C, strain skt5, hits give low values 1.03 | locus YBR009C, strain hhf1, hits give low values 1.03 | locus YBR021W, strain FUR4, hits give low values 1.02 | locus YBR023C, strain chs3, hits give low values 1.03 | locus YBR171W, strain sec66, hits give low values 1.05 | locus YBR229C, strain ROT2, hits give low values 1.02 | locus YBR231C, strain swc5, hits give low values 1.04 | locus YBR279W, strain paf1, hits give low values 1.02 | locus YCL011C, strain gbp2, hits give low values 1.04 | locus YCL016C, strain dcc1, hits give low values 1.03 | locus YCL029C, strain bik1, hits give low values 1.02 | locus YCL061C, strain MRC1, hits give low values 1.02 | locus YCL069W, strain vba3, hits give low values 1.02 | locus YCR088W, strain abp1, hits give low values 1.02 | locus YDL005C, strain med2, hits give low values 1.03 | locus YDL035C, strain GPR1, hits give low values 1.01 | locus YDL040C, strain nat1, hits give low values 1.05 | locus YDL074C, strain BRE1, hits give low values 1.03 | locus YDL101C, strain DUN1, hits give low values 1.02 | locus YDL134C, strain PPH21, hits give low values 1.02 | locus YDL185W, strain tfp1, hits give low values 1.02 | locus YDL192W, strain arf1, hits give low values 1.05 | locus YDR001C, strain nth1, hits give low values 1.02 | locus YDR069C, strain doa4, hits give low values 1.04 | locus YDR101C, strain arx1, hits give low values 1.07 | locus YDR137W, strain rgp1, hits give low values 1.08 | locus YDR150W, strain NUM1, hits give low values 0.978 | locus YDR159W, strain sac3, hits give low values 1.05 | locus YDR162C, strain NBP2, hits give low values 1.03 | locus YDR195W, strain ref2 1.01 | locus YDR297W, strain sur2, hits give low values 1.03 | locus YDR318W, strain mcm21, hits give low values 1.02 | locus YDR334W, strain swr1, hits give low values 1.02 | locus YDR335W, strain msn5, hits give low values 1.03 | locus YDR388W, hits give low values 1.03 | locus YDR392W, strain spt3, hits give low values 0.993 | locus YDR502C, strain sam2, hits give low values 1.03 | locus YEL003W, strain gim4, hits give low values 1.04 | locus YEL037C, strain rad23, hits give low values 1.02 | locus YEL061C, strain CIN8 (second series), hits give low values 1.03 | locus YEL061C, strain CIN8, hits give low values 1.01 | locus YER015W, strain faa2, hits give low values 1.03 | locus YER016W, strain bim1, hits give low values 1.02 | locus YER110C, hits give low values 1.03 | locus YER111C, strain swi4, hits give low values 1.03 | locus YER155C, strain BEM2 (second series), hits give low values 1.03 | locus YER155C, strain BEM2, hits give low values 1.01 | locus YER167W, strain BCK2, hits give low values 1.01 | locus YFR010W, strain ubp6, hits give low values 1.05 | locus YGL078C, strain dbp3, hits give low values 1.03 | locus YGL086W, strain mad1, hits give low values 0.979 | locus YGL167C, strain pmr1, hits give low values 1.04 | locus YGL173C, strain kem1, hits give low values 1.04 | locus YGL227W, strain vid30, hits give low values 1.04 | locus YGL240W, strain doc1, hits give low values 1.03 | locus YGL248W, strain PDE1, hits give low values 1.02 | locus YGL253W, strain hxk2, hits give low values 1.02 | locus YGR078C, strain PAC10, hits give low values 1.02 | locus YGR135W, strain pre9, hits give low values 1.06 | locus YGR252W, strain gcn5, hits give low values 1.05 | locus YHR013C, strain ard1, hits give low values 1.05 | locus YHR027C, strain rpn1, hits give low values 1.04 | locus YHR030C, strain SLT2, hits give low values 1.01 and 1.02 | locus YHR079C, strain IRE1 (second series), hits give low values 1.02 | locus YHR079C, strain IRE1, hits give low values 1.06 | locus YHR094C, strain hxt1, hits give low values 1.03 | locus YHR129C, strain ARP1, hits give low values 1.01 | locus YHR142W, strain chs7, hits give low values 1.03 | locus YHR200W, strain rpn10, hits give low values 1.03 | locus YIL066C, strain RNR3, hits give low values 1.01 | locus YIL073C, strain SPO22, hits give low values 1.04 | locus YIL125W, strain kgd1, hits give low values 1.04 | locus YIR030C, strain dcg1, hits give low values 1.02 | locus YJL092W, strain hpr5, hits give low values 1.03 | locus YJL095W, strain BCK1 (second series), hits give low values 1.02 | locus YJL095W, strain BCK1, hits give low values 1.02 and 1.03 | locus YJL115W, strain asf1, hits give low values 1.04 | locus YJL129C, strain trk1, hits give low values 1.05 | locus YJL134W, strain LCB3, hits give low values 0.998 | locus YJL154C, strain vps35, hits give low values 1.01 | locus YJL164C, strain tpk1, hits give low values 1 | locus YJL166W, strain qcr8, hits give low values 1.03 | locus YJL168C, strain set2, hits give low values 1.03 | locus YJL187C, strain SWE1 (second series), hits give low values 1.03 | locus YJL187C, strain SWE1, hits give low values 1.03 | locus YJR043C, strain POL32, hits give low values 1

Reference: PubChem BioAssay AID1159580 (chemical genetic matrix, 2015)
